Only some compounds are listed: those with a hit (about 0.83% of all), similar ones and a draw of the others.
Smad3 inh: Smad3/FoxH1 peptide binding inhibitors, primary screen, biochemical, TR-FRET; Mothers against decapentaplegic homolog 3 (Homo sapiens), P84022; TR-FRET Smad3/Dy647-FoxH1 peptide binding, europium anti-His; inhibition, % at 25 µM; 0.29% of 88,000 active;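 active means compounds that reduce the energy-transfer binding signal between the protein and its labelled peptide by more than half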
Target sequence (P84022 whole entry, looked up): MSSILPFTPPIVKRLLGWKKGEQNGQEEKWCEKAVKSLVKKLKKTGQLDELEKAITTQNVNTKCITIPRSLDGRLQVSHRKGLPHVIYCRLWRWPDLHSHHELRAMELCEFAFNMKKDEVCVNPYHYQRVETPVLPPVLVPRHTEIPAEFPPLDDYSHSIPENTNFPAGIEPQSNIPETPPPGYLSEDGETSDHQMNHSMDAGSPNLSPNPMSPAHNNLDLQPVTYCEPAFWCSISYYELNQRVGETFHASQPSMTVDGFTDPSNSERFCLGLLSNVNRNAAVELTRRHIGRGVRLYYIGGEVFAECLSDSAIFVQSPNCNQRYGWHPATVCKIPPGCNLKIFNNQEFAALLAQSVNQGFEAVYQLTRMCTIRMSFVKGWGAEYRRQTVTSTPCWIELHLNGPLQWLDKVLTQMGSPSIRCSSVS
MRP reversal: reversal of MRP1-mediated doxorubicin resistance, primary screen, H69AR cells, doxorubicin co-treatment; differential viability (reversal), % at 10 µM; 0.04% of 85,000 active; AID 602, 2007; H69AR cells + 2 uM doxorubicin, CellTiter-Glo, 72 h;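 active means viability drop by adding the cancer drug above about 55%, with treated viability meeting a 40% cutoff, limit read from the data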;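 further: larger differential means the compound sensitizes cells more to doxorubicin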
Candida biofilm: clotrimazole potentiators killing Candida biofilms, primary screen, with clotrimazole, Alamar Blue; 0.14% of 85,000 active; inhibition, % at 6 µM; AID 834, 2007; C. albicans biofilm + clotrimazole;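 active means inhibition above 20%; inactive means inhibition below 20%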;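 further: preformed 24 hr biofilms exposed to compound for 48 hr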
MRP1 act: H69AR viability gain despite doxorubicin, primary screen, MRP-1 activator project, H69AR cells, CellTiter-Glo; AID 799, 2007; viability rescue; viability increase, % at 10 µM; 0.61% of 140,000 active;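 active means viability gain under doxorubicin at or above a set limit, the compound median plus 3 SD, cut at about 4.7% in these data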;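 further: MRP-1 overexpressing cells given doxorubicin 25 µM after compound pretreatment; 18-22 h compound pretreatment then 72 h with doxorubicin before readout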
Each line names hits and unclear results; the compound was inactive in the other large screens; [ ] = another dose, or the depositor's remark.

N=C(N)[C@H](N=Nc1ccccc1)C(N)=O	none (no result: MRP reversal, Candida biofilm, MRP1 act)
CC(=O)OCC(=O)[C@@]12OC(C)(C)O[C@@H]1C[C@H]1[C@H]3CC=C4C[C@@H](O)CC[C@]4(C)[C@@H]3CC[C@@]12C	Smad3 inh 98.2 (no result: MRP reversal, Candida biofilm, MRP1 act)
Cn1c(=O)c2c(nc(CN3CCN(c4ccccc4)CC3)n2Cc2ccccc2Cl)n(C)c1=O	none
O=C(Nc1nccs1)C1CCCN(S(=O)(=O)c2cccnc2)C1 (stereo not drawn)	none
COc1ccc(C=Nc2c(O)ccc3ccccc23)cc1OC	none (no result: MRP reversal, Candida biofilm, MRP1 act)
CCOC(=O)[C@@H](O)Cc1cnc2ccccc2n1	none (no result: MRP reversal, Candida biofilm, MRP1 act)
S=c1[nH]nc(COc2ccc(Cl)cc2)o1	MRP1 act 4.9
Cc1ccc(Nc2nc(CSc3nnnn3C)cs2)cc1	MRP1 act 5.4
COc1cccc(/C=N/NC(=O)Cn2nc(C)c([N+](=O)[O-])c2C)c1O	MRP1 act 6.6 (no result: Smad3 inh, MRP reversal, Candida biofilm)
NC(=O)COc1ccc(C2c3c(oc4ccccc4c3=O)C(=O)N2CC2CCCO2)cc1 (stereo not drawn)	Smad3 inh 77.1
Cc1ccc(S(=O)(=O)NCC(=O)N(CC(=O)NCC2CCCO2)Cc2ccccc2)cc1 (stereo not drawn)	Candida biofilm 20.2
N/C(Cc1cccs1)=N\OC(=O)COc1ccc(Br)cc1	MRP1 act 5.3
COC(=O)c1sc2nc3c(cc2c1N)C(=O)CC(C)(C)C3	none
Cc1oc2cc(O)cc(C)c2c(=O)c1-c1cnn(-c2ccccc2)c1	none
O=C(Nc1nccs1)C1CCN(S(=O)(=O)c2cccnc2)CC1	Candida biofilm 21.1
O=C(Cn1c(=O)oc2cc(S(=O)(=O)N3CCCC3)ccc21)NCc1ccccn1	MRP1 act 5.3
COC(=O)c1cc(=O)[nH]c(=O)[nH]1	none (no result: MRP reversal, Candida biofilm, MRP1 act)
O=C(NC(=S)Nc1ccccc1N1CCOCC1)c1ccc(-c2cc(Cl)ccc2Cl)o1	MRP1 act 14.5 (no result: Smad3 inh, MRP reversal, Candida biofilm)
NS(=O)(=O)C1=C(Cl)CC2=NC(CCC(=O)O)=NS(=O)(O)=C2C1	none (no result: MRP reversal, Candida biofilm, MRP1 act)
COc1cc(OC)cc(-c2nnc(SCC(=O)Nc3cc(C)on3)o2)c1	MRP reversal 64.4 (no result: MRP1 act)
NC(N)=Nc1ccc(-c2ccc(N=C(N)N)cc2)cc1	none (no result: MRP reversal, Candida biofilm, MRP1 act)
C[C@@H]1c2ccccc2Cn2cc3c(c21)C(=O)c1cccc(OP(=O)(O)OCc2ccccc2)c1C3=O	none (no result: MRP reversal, Candida biofilm, MRP1 act)
COc1ccc(C2=NN(C(=O)c3cccs3)C(c3ccc(OC)cc3)C2)cc1 (stereo not drawn)	MRP1 act 7.5 (no result: Smad3 inh, MRP reversal, Candida biofilm)
O=c1c2ccccc2c2ccccc2c(=O)n1-c1cc2c3ccccc3ccc2c2ccccc12	Smad3 inh 86.2 (no result: MRP reversal, Candida biofilm, MRP1 act)
CCOc1ccc(-c2nn[nH]n2)cc1	none
COc1cccc(C(=O)Nc2cccc(C(=O)NCC(C)C)c2)c1	none (no result: Smad3 inh, MRP reversal, Candida biofilm)
CCOC(=O)C1=C(C)Nc2sc(C(=O)c3ccc(C)cc3)c(N)c2C1c1ccc(C(=O)OC)cc1 (stereo not drawn)	MRP1 act 6.5 (no result: Smad3 inh, MRP reversal, Candida biofilm)
Cc1oc2c(O)c(O)ccc2c(=O)c1-c1cnn(-c2ccccc2)c1	MRP1 act 4.9 (no result: Smad3 inh, MRP reversal, Candida biofilm)
CC1(C)S[C@H]2[C@H](NC(=O)Cc3ccccc3)C(=O)N2[C@@H]1C(=O)O	none (no result: MRP reversal, Candida biofilm, MRP1 act)
CCOC(=O)N1CCC(n2c(SCC(=O)N3CCC(C)CC3)nc3ccccc3c2=O)CC1	Candida biofilm 24
c1ccc(C(c2ccccc2)N2CCN(c3nc4ccccc4n4cnnc34)CC2)cc1	MRP1 act 6.7
c1cnc(N2CCN(c3nc4ccccc4n4cnnc34)CC2)nc1	none
c1ccc2nc(CC[C@@H]3CCCCN3)ccc2c1	none (no result: MRP reversal, Candida biofilm, MRP1 act)
CCN1CCN(C(=O)c2oc(=O)c3ccccc3c2-c2ccc(C)cc2)CC1	none
Cc1nnc(SCc2cc(=O)[nH]c(Nc3nc(C)c4ccccc4n3)n2)s1	none (no result: MRP1 act)
O=C(N/N=C/c1ccc(-c2ccc([N+](=O)[O-])cc2)o1)C(O)c1ccccc1 (stereo not drawn)	MRP1 act 5.5 (no result: Smad3 inh, MRP reversal, Candida biofilm)
CC1(C)[C@@H](CC(=O)O)CCC[C@H]1CC(=O)O	none (no result: MRP reversal, Candida biofilm, MRP1 act)
N[C@@H]1[C@H](C(=O)O)[C@@H]2C=C[C@H]1C2	none (no result: MRP reversal, Candida biofilm, MRP1 act)
O=C(O)[C@@H](O)[C@@H](O)[C@H](O)[C@H](O)CO	none (no result: MRP reversal, Candida biofilm, MRP1 act)
CC(C)(C)CNCCO	none (no result: MRP reversal, Candida biofilm, MRP1 act)
O=C(COc1ccccc1)N1CCN(S(=O)(=O)c2ccc(Cl)cc2)CC1	none
O=C(Nc1nc(-c2ccccc2)cs1)c1ccc(Br)o1	MRP1 act 6.9 (no result: Smad3 inh, MRP reversal, Candida biofilm)
C[C@]12CCC(=O)C=C1CC[C@H]1[C@H]2C(=O)C[C@]2(C)C(CC(=O)O)=CC[C@@H]12	none (no result: MRP reversal, Candida biofilm, MRP1 act)
Cc1ccc(-c2c(C(=O)N3CCOCC3)oc(=O)c3ccccc23)cc1	Candida biofilm 27.0
CN(C)c1ccccc1CN1CCCN(Cc2ccccc2N(C)C)C1c1ccncc1	none (no result: MRP reversal, Candida biofilm, MRP1 act)
Cc1cc(C)c(N=Cc2c(O)n(-c3nccs3)c(=O)c3ccccc23)c(C)c1	MRP1 act 7.5 (no result: Smad3 inh, MRP reversal, Candida biofilm)
O=C(CSc1nnc2c3ccccc3c3ccccc3c2n1)Nc1ccccc1F	none (no result: Smad3 inh, MRP reversal, Candida biofilm)
Cc1ccc(C(=O)CSc2nnc(COc3cccc(C)c3)o2)cc1	MRP reversal 92
COc1cccc(/C=N/NC(=O)C(C)n2nc(C)c([N+](=O)[O-])c2C)c1O (stereo not drawn)	MRP1 act 9.0 (no result: Smad3 inh, MRP reversal, Candida biofilm)
CC1=NN(C(=O)c2ccc(Cn3nc(C)c(Br)c3C)cc2)C(O)(C(F)(F)F)C1 (stereo not drawn)	MRP1 act 5.2 (no result: Smad3 inh, MRP reversal, Candida biofilm)
Brc1cc2c(cc1COc1ccc(-c3nn[nH]n3)cc1)OCO2	MRP1 act 5.0
Cc1ccc2nc(Nc3nc(CSc4nc5ccccc5s4)cc(=O)[nH]3)nc(C)c2c1	MRP1 act 11.2 (no result: Smad3 inh, MRP reversal, Candida biofilm)
COc1ccc(OCc2nnc(SCC(=O)N3c4ccccc4Sc4ccc(Cl)cc43)o2)cc1	MRP1 act 15 (no result: Smad3 inh, MRP reversal, Candida biofilm)
Cc1c(OCC(=O)OC(C)(C)C)ccc2c3c(c(=O)oc12)CCC3	MRP1 act 5.1
COc1ccc(-c2c(C#N)c(N)nc3sc(C(=O)c4ccccc4)c(N)c23)cc1	MRP1 act 12 (no result: Smad3 inh, MRP reversal, Candida biofilm)
O=S1(=O)[C@H]([C@H]2CC3c4ccccc4C2c2ccccc23)[C@@H](N2CCCCC2)[C@@H]1c1ccccc1	none (no result: MRP reversal, Candida biofilm, MRP1 act)
Cc1ncc(CSc2ccccc2N)c(CO)c1O	none (no result: MRP reversal, Candida biofilm, MRP1 act)
Cc1ccc(COc2cccc3c2CCN(Cc2ccc(F)cc2)C3=O)cc1	MRP1 act 5.0 (no result: Smad3 inh, MRP reversal, Candida biofilm)
Cc1ccc(OCc2nnc(SCC(=O)N3c4ccccc4Sc4ccc(Cl)cc43)o2)cc1	MRP1 act 11 (no result: Smad3 inh, MRP reversal, Candida biofilm)
Nc1nc(N)c2[nH]c(CNC3CCC(C(=O)O)CC3)nc2n1 (stereo not drawn)	none (no result: MRP reversal, Candida biofilm, MRP1 act)
COc1cccc(/C=N/NC(=O)C(=O)N2CCCC2)c1OC	none (no result: Smad3 inh, MRP reversal, Candida biofilm)
COc1ccc(OCc2n[nH]c(=S)o2)cc1	none
COc1cccc(C(=O)NC2CC3CCCC(C2)N3CC(=O)Nc2ccccc2)c1 (stereo not drawn)	Smad3 inh 81.1
Cn1c(=O)c2c(nc(CN3CCN(c4ccccc4)CC3)n2Cc2c(F)cccc2Cl)n(C)c1=O	MRP reversal 59.8

High-throughput results (PubChem)
